# A selection: hits, their analogues and other compounds. The true share with any hit is near 0.53%.
# GLS inh: qHTS for Inhibitors of Glutaminase (GLS). GLS enzymatic activity, qHTS titration. Potency, µM (series often up to 45.5 µM), for the others: at the top dose activity change, negative = inhibition, usual class: inhibitors. Glutaminase kidney isoform, mitochondrial (Homo sapiens), O94925. 410,000 tested, 0.21% active; further: potency means the concentration at half of the fitted maximal effect
#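 hKGA; 45 mM KH2PO4 pH 8.2 + 0.02% Tween-20; cpd via pin tool; 1 mM Gln soln; GluOx/HRP/Amplex Red; RT 30 min; fluor. t0 & final.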
# Tb PGK inh: qHTS Assay to Find Inhibitors of Phosphoglycerate Kinase; Potency, µM (titrated, usually from 57.5 µM), inactives show top-dose activity change, negative = inhibition, hits mostly inhibitors; PGK/GAPDH coupled, Kinase-Glo luminescence, 60 min; 380,000 tested, 0.043% active; further: potency means the concentration at half of the fitted maximal effect; nearly all actives have a fitted effect of over 60% in size
#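 Recombinant glycosomal PGK reaction used 1,3-bisphosphoglycerate generated in-well by GAPDH (100nM final) in 100mM TEA pH 7.6, 5mM MgCl2, 0.01% Tween-20. After 60 minutes at room temperature, ATP was read by Kinase-Glo Plus luminescence end-point.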
# USP1 inh: Inhibitors of USP1/UAF1: Primary Screen; Ubiquitin carboxyl-terminal hydrolase 1 (Homo sapiens), O94782; recombinant USP1/UAF1, Ub-Rhodamine cleavage fluorescence; Potency, µM (highest dose often 57.1 µM), without a hit: at the highest dose activity change, negative = inhibition, actives largely listed as inhibitors; 390,000 tested, 0.23% active; AID 743255, 2014; further: potency means the concentration at half of the fitted maximal effect; nearly all actives have a fitted effect of over 60% in size
#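 1 nM enzyme complex + cpd, 15 min RT; start with Ub-Rho 150nM final; kinetic fluorescence ex 480/em 540, 6 reads q60 s. Buffer 50mM HEPES pH 7.8, 0.5mM EDTA, 0.1 mg/ml BSA, 1mM TCEP, 0.01% Tween-20.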
# PI4K2A block: qHTS for small molecular inhibitors of PI4K2A. purified PI4K2A, ADP-Glo luminescence, 1 h; hits give low values. AID 1346378, 2018. Phosphatidylinositol 4-kinase type 2-alpha (Homo sapiens), Q9BTU6. activity change, negative = inhibition, % at 76.9 µM. 420,000 tested, 0.13% active; in the data active means activity change below about -50%; inconclusive means mostly about -30% to -49%;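 further: -100% = wells without enzyme as full effect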
# Target sequence (Q9BTU6 whole entry, looked up): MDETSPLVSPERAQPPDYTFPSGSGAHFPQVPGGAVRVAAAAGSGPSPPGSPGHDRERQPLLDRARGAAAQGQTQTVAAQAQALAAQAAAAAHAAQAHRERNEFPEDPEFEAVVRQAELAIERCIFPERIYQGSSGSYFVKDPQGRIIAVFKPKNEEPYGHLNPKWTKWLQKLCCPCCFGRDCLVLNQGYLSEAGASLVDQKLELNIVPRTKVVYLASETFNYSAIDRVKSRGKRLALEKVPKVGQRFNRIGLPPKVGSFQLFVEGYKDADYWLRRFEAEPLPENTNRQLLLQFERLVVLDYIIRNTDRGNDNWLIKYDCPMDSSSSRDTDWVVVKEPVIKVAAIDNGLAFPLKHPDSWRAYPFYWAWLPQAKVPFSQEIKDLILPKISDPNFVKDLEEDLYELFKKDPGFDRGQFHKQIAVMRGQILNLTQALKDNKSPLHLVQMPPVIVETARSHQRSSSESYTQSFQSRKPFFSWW
#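 ADP-Glo luminescence measured ADP generated by PI4K2A enzyme (4 ug/mL before mixing) with 1.2 mM PI substrate (pre-mix) and 300 microM ATP (pre-mix). Tris pH7.5 buffer with MgCl2, Triton X-100; 1 h reaction at ambient temperature.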
# * hit, by the source's call; i = inactive; u = inconclusive; x = no result given; ! = not active in a repeat. Unless noted, the call rests on the fitted dose curve; in most records, active means well fitted curve in the direction sought with a large enough effect; inconclusive means small, poorly fitted or top-dose-only effect, or another doubt; inactive means no such curve, though single readings can be large; an effect the other way counts as inactive or inconclusive. Unless noted, on the % scale 0 is the no-effect control and ±100 the full control effect.
SMILES,GLS inh,Tb PGK inh,USP1 inh,PI4K2A block
COc1ccc(-c2nc3ccccn3c2Cl)cc1,-2%,u,-13%,-52*
O=C(CCS(=O)(=O)c1ccc(Br)cc1)NCc1cccs1,-16%,u,-10%,-9
CCOC(=O)CN1C(=O)S/C(=C/c2ccc(N3CCCCC3)o2)C1=O,-13%,-8%,u,0
O=S(=O)(O)c1cc(O)c2ccc(Nc3ccccc3)cc2c1,5µM*,u,3%,-20
COc1ccc(OC)c(-c2c3cc(O)c(=O)cc-3oc3cc(O)c(O)cc23)c1,-2%,u,u,-51*
CC(C)C(=O)Nc1cccc(C2CN3CCSC3=N2)c1 (stereo unspecified),x,x,x,-2
CCCC(=O)N1CCC[C@]2(CC[C@@H](CCC#N)O2)C1,x,x,x,-2
CC(=O)C[C@H]1[C@H](O[C@H]2[C@H](OC(C)C(=O)N[C@@H](C)C(=O)N[C@H](CCC(=O)N[C@@H](CCCCN)C(=O)N[C@H](C)C(=O)O)C(N)=O)[C@@H](NC(=O)O)C(O)O[C@@H]2CO)O[C@H](CO)[C@@H](O)[C@@H]1O (stereo partly specified),0%,x,x,x
CN1CCC(N(Cc2cccs2)c2ccccc2)CC1,13%,x,x,-2
NC(=O)C1(N2CCCCC2)CCN(CCCN2c3ccccc3CCc3ccc(Cl)cc32)CC1,x,x,x,3
COCCN1C(=O)c2oc3ccccc3c(=O)c2C1c1ccc(OC)c(OC)c1 (stereo unspecified),-6%,28µM*,-7%,4
CCOc1ccc(C(=O)Nc2cc(C)ccn2)cc1,u,u,-17%,-72*
OC1(c2ccccc2)CCNCC1,x,x,x,2
CO[C@H]1C[C@@H]2CC[C@@H](C)[C@@](O)(O2)C(=O)C(=O)N2CCCC[C@H]2C(=O)O[C@H]([C@H](C)C[C@@H]2CC[C@@H](OCCO)[C@H](OC)C2)CC(=O)[C@H](C)/C=C(\C)[C@@H](O)[C@@H](OC)C(=O)[C@H](C)C[C@H](C)/C=C/C=C/C=C/1C,-2%,x,x,x
CCC(C)NC(=O)CSC1=Nc2ccccc2C2=NC(CC(=O)NCc3ccc(F)cc3)C(=O)N12 (stereo unspecified),10µM*,-3%,1%,5
Cc1cc2ccccn2c1C(=O)c1ccc(N/N=C/c2ccc(C(=O)O)cc2)c([N+](=O)[O-])c1,10µM*,u,2%,-2
Cc1cc(NS(=O)(=O)c2ccc(NC(=O)/C=C/c3ccc(C)o3)cc2)nc(C)n1,10µM*,-1%,-9%,-5
Cn1nnnc1SCCCNCc1ccccc1OCc1ccc(Cl)cc1,-13%,18%,-14%,-5
COc1ccc(Br)cc1/C=N/N1C(=O)CSC1=S,20µM*,7%,-15%,-4
O=C(c1ccc(F)cc1)c1cc2ccc(O)cc2oc1=O,-15%,u,-13%,-88*
CCCCC(F)(F)[C@@]1(O)CC[C@H]2[C@H](CC(=O)[C@@H]2CCCCCCC(=O)O)O1,-11%,x,x,x
Cc1ccn2c(NC(C)(C)C)c(-c3cccs3)nc2c1,6.3µM*,3%,-13%,3
CCOc1cc(C(=O)Nc2cc(C)ccn2)cc(OCC)c1OCC,-13%,0%,-13%,4
CN(C)[C@@H]1C(=O)C(C(=O)NCN2CCCC2)=C(O)[C@@]2(O)C(=O)C3=C(O)c4c(O)cccc4[C@@](C)(O)C3C[C@@H]12 (stereo partly specified),x,x,x,-3
N#CSCC(=O)O,x,x,x,0
SMILES,GLS inh,Tb PGK inh,USP1 inh,PI4K2A block
Nc1c(I)cc(I)c(C(=O)N(CCC(=O)O)c2ccccc2)c1I,x,x,x,-3
CC(C)CN1C(=O)C[C@@]2(C(=O)N(C)c3ccc(NS(=O)(=O)c4ccc(F)cc4)cc32)C1c1ccccc1 (stereo partly specified),x,x,x,1
CC(C)CC1=C/C(=C/c2ccc(-c3ccccc3)o2)C(=O)O1,11µM*,-8%,u,-4
O=C1/C(=C/c2ccco2)Oc2c1ccc(O)c2CN1CCCCC1,46%,-7%,32µM*,0
COc1ccc2cc1Oc1cc3c(cc1OC)CC[N+](C)(C)[C@H]3Cc1ccc(cc1)Oc1c(OC)c(OC)cc3c1[C@@H](C2)[N+](C)(C)CC3,x,x,x,0
CCCSS/C(CCO)=C(\C)N(C=O)Cc1cnc(C)nc1N,x,x,x,0
c1ccc(N2CCN(c3nc4cc5c(cc4s3)OCCO5)CC2)cc1,5%,10%,-7%,-1
Cc1cccc(OCC(O)CNC(C)(C)C)c1C (stereo unspecified),x,x,x,-1
O=C(Nc1ccc(N2CCN(c3ccc(O)cc3)CC2)cc1)Oc1ccccc1,16%,x,-14%,-6
c1ccc(SSc2ccccn2)nc1,10µM*,i,6%,-7
CC(=O)c1ccc(N2C(=O)C3C(C2=O)C(C(=O)c2ccc(Cl)cc2)N2CCCC32)cc1 (stereo unspecified),-7%,-8%,18µM*,-8
CC1(C(=O)N2CCC(Oc3cccnc3)CC2)CC1,x,x,x,1
CC/C=C\C/C=C\C/C=C\CCCCCCCC(=O)O,22µM*,-3%,-6%,-14
Cc1ccc2c(c1C)-c1c(ccc(C)c1C)C(=O)C2=O,-7%,i,8.9µM*,-3
COc1cccc(CNc2ccc3[nH]c(=O)[nH]c3c2)c1OCc1ccccc1Cl,25%,8%,-27%,4
Cn1cccc1/C=C1\CC(C(C)(C)C)C/C(=C\c2cccn2C)C1=O (stereo unspecified),10%,14%,11µM*,-6
COCc1cc(=O)n2[nH]c(N)nc2n1,8.9µM*,2%,-21%,-2
O=C(CCS(=O)(=O)c1ccc(Br)cc1)NCc1ccco1,u,13µM*,-18%,-9
Cc1ccc(CNc2ccc3c(c2)OCO3)cc1,3%,-18%,28µM*,-9
Cc1cc(C)cc(NC(=O)Oc2ccccc2N2CCCCC2)c1,10µM*,7%,-17%,3
O=C1c2ccccc2C(=O)N1S(=O)(=O)c1ccccc1,-1%,-2%,-12%,0
CCN1/C(=C\C=C2\C(=O)N(C)C(=S)N2C)Sc2ccccc21,u,3%,-8%,-5
CN1CCN(Cc2cc(COCc3ccccc3)c3cccnc3c2O)CC1,4µM*,0%,-13%,-8
CN(C)[C@H]1C(=O)C(C(=O)NCN2CCCC2)=C(O)[C@]2(O)C(=O)C3=C(O)c4c(O)cccc4[C@@](C)(O)[C@H]3C[C@@H]12,5µM*,x,x,x
Oc1ccc(NCc2ccccc2OCc2ccccc2Cl)cc1,u,x,32µM*,-28
COC1=C(Nc2ccc(O)cc2)C(=O)c2ccccc2C1=O,7.9µM*,-14%,u,u
Cc1ccc(-c2cc(C(=O)N3CCN(c4ccccc4O)CC3)c3ccccc3n2)cc1,7.1µM*,4%,-16%,-3
Cn1c(N2CCOCC2)nc2c1c(=O)n(Cc1ccc(Cl)cc1)c(=O)n2C,13µM*,-1%,-1%,-5
O=C1C=C(NCCc2cc(Br)c(O)c(Br)c2)C(=O)c2ncccc21,10%,-20%,3.5µM*,u

# Screening data: PubChem, National Center for Advancing Translational Sciences (NCATS)
